Screening results deposited in PubChem BioAssay by Broad Institute.
Shh pathway inh – Sonic Hedgehog pathway inhibition | Shh-LIGHT2 Gli-luciferase reporter, 30 h | inhibition, % (no concentration beside the values) | 2.1% of 22,000 active | AID 2313;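 active = mean inhibition across valid replicates above about 65%, limit read from the data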;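 also: pathway switched on by Shh-conditioned medium diluted 1 in 25 in low serum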
MITF inhib – blocks MITF activity; inhibition, % (no concentration beside the values); TRPM1 promoter luciferase, luminescence, 24 h; AID 2240; 0.28% of 37,000 active; in the data active = inhibition above about 85%;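 also: human melanocyte line stably carrying TRPM1 promoter luciferase reporter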
PD-1 reversal – reversal of PD-1 mediated T-cell inhibition; activation, % (concentration not given with the values); primary human CD4 T cells, PD-L1 beads, CellTiter-Glo 96 h; AID 2316; 29,000 tested, under 10 active; call rule not given here
NOMO-1 viab – STK33 inhibitor candidate reducing NOMO-1 cell viability. inhibition, % (test concentration not listed). 7.5% of 37,000 active. NOMO-1 AML viability, CellTiter-Glo luminescence, 72 h; in the data active = inhibition above about 80%
Large screens that a line does not name were inactive. A selection: hits, their analogues and other compounds. The true share with any hit is near 7.8%.

Cc1ccc(-n2sc3ccccc3c2=O)cc1	NOMO-1 viab 141
C[C@H](CO)N1C[C@H](C)[C@H](CN(C)CC2CCCCC2)Oc2ccc(NC(=O)Nc3cccc4ccccc34)cc2CC1=O	NOMO-1 viab 99 (no result: PD-1 reversal)
C[C@@H]1CN([C@@H](C)CO)C(=O)c2cc(NC(=O)CCCCCC(=O)Nc3ccccc3N)ccc2O[C@@H]1CN(C)Cc1ccc(-c2ccccc2)cc1	none (no result: Shh pathway inh)
COc1ccc(OC(C)C(=O)Nc2cc(OC)cc(OC)c2)cc1 (configuration not stated)	none (no result: Shh pathway inh)
CCOC(OCC)P(=O)(O)CCCNCc1ccc(Cl)c(Cl)c1	MITF inhib 88 (no result: PD-1 reversal)
C[C@@H]1CCCCO[C@H](CN(C)Cc2ccc(C(=O)Nc3ccccc3N)cc2)[C@@H](C)CN([C@H](C)CO)C(=O)c2cc(NS(C)(=O)=O)ccc2O1	none (no result: Shh pathway inh)
Cc1cc(Br)c2c(c1)C(O)(CC(=O)c1ccco1)C(=O)N2C (configuration not stated)	NOMO-1 viab 122 (no result: Shh pathway inh)
C[C@H](CO)N1C[C@H](C)[C@@H](CN(C)Cc2ccc(Oc3ccccc3)cc2)Oc2c(NS(=O)(=O)c3ccc(Cl)cc3)cccc2C1=O	NOMO-1 viab 104
C=C1C(=O)O[C@@H]2[C@H]3C(C)=CC(=O)C3=C(C)C[C@H](O[C@@H]3O[C@H](CO)[C@@H](O)[C@H](O)[C@H]3O)[C@@H]12	none
Cc1cccc(-c2nnc(SCC(=O)Nc3c(Cl)cc(Cl)cc3Cl)o2)c1	none (no result: Shh pathway inh, PD-1 reversal)
CC1(C)CC(C)(c2ccccc2)c2cc(SC#N)ccc2N1 (configuration not stated)	Shh pathway inh 108, NOMO-1 viab 114
CC1CCN(C(=O)c2cc3nc(-c4ccco4)cc(C(F)(F)F)n3n2)C(C)C1 (configuration not stated)	none
O=C(CSc1nnc(-c2ccncc2)n1-c1ccccc1)Nc1ccc(C(F)(F)F)cc1	none (no result: Shh pathway inh)
CCOC(=O)N1CCc2c(sc3[nH]c(=S)n(-c4ccccc4)c(=O)c23)C1	none
C[C@H](CO)N1C[C@H](C)[C@@H](CN(C)Cc2ccc(-c3ccccc3)cc2)Oc2c(NC(=O)c3ccncc3)cccc2C1=O	NOMO-1 viab 83
COCc1cc(O)c(O)c(O)c1-c1c(COC)cc(O)c(O)c1O	NOMO-1 viab 97
CC(C)(C)N1Sc2ccccc2NC1=S	none
CCOc1ccc(C(Nc2cccc(C)n2)c2ccc3ccc(C)nc3c2O)cc1 (configuration not stated)	NOMO-1 viab 106 (no result: Shh pathway inh)
C[C@H](CO)N1C[C@H](C)[C@H](CN(C)Cc2ccc3c(c2)OCO3)Oc2ccc(NC(=O)C3CCCCC3)cc2C1=O	NOMO-1 viab 93.5 (no result: Shh pathway inh)
C[C@H](CO)N1C[C@H](C)[C@H](CN(C)Cc2ccc3c(c2)OCO3)Oc2ccc(NC(=O)Cc3cn(C)c4ccccc34)cc2C1=O	NOMO-1 viab 92
C[C@@H]1CN([C@@H](C)CO)C(=O)Cc2cc(NC(=O)Nc3ccc(F)cc3)ccc2O[C@@H]1CN(C)CC1CCCCC1	NOMO-1 viab 81
CN1CCc2cccc3c2[C@H]1Cc1ccc(O)c(O)c1-3	NOMO-1 viab 113 (no result: PD-1 reversal)
C[C@@H]1CN([C@H](C)CO)C(=O)c2cccc(NC(=O)c3cnccn3)c2O[C@H]1CN(C)Cc1ccc(C(=O)Nc2ccccc2N)cc1	NOMO-1 viab inconclusive (no result: Shh pathway inh)
COc1ccc(CN(C)C[C@H]2OCCCC[C@@H](C)Oc3ccc(NC(=O)Nc4ccc(F)cc4)cc3C(=O)N([C@H](C)CO)C[C@@H]2C)cc1	none
C[C@H]1CN([C@@H](C)CO)C(=O)Cc2cc(NC(=O)Nc3ccc(C(F)(F)F)cc3)ccc2O[C@@H]1CN(C)S(=O)(=O)c1cn(C)cn1	none
C[C@@H]1CN([C@@H](C)CO)C(=O)c2cccc(NC(=O)c3cnccn3)c2O[C@H]1CN(C)Cc1ccc(Cl)c(Cl)c1	NOMO-1 viab 105
C[C@H](CO)N1C[C@H](C)[C@H](CN(C)CC2CCCCC2)Oc2ccc(NC(=O)Nc3ccccc3)cc2CC1=O	NOMO-1 viab 106 (no result: PD-1 reversal)
COc1cc(NC(=O)COc2cc(C)c(Cl)c(C)c2)ccc1NC(=O)c1ccco1	none (no result: Shh pathway inh)
C[C@H]1CN([C@@H](C)CO)C(=O)Cc2cc(NC(=O)Nc3ccccc3)ccc2O[C@@H]1CN(C)Cc1ccc(Cl)c(Cl)c1	none
CCNC(=O)Oc1ccccc1	none
CCOC(=O)c1nnn2c1nc(Sc1nnc(-c3ccncc3)n1C)c1ccccc12	NOMO-1 viab 116.7
CCOC(=O)C(C#N)C(c1cccnc1)c1[nH]c(C)nc1O (configuration not stated)	none
C[C@@H]1CN([C@H](C)CO)C(=O)Cc2cc(NC(=O)Nc3ccc(C(F)(F)F)cc3)ccc2O[C@@H]1CN(C)C(=O)NC1CCCCC1	NOMO-1 viab 112
COc1ccc(Cl)cc1NC(=O)CSc1nc(N)cc(=O)[nH]1	none (no result: Shh pathway inh)
C=C1C(=O)O[C@H]2C[C@@H](C)[C@@H]3CCC(=O)[C@@]3(C)C[C@H]12	NOMO-1 viab 117
C[C@H]1CN([C@@H](C)CO)C(=O)Cc2cc(NC(=O)Nc3ccc(F)cc3)ccc2O[C@@H]1CN(C)Cc1ccc(Cl)c(Cl)c1	NOMO-1 viab 96
O=C(c1ccc(Oc2ccccc2)cc1)c1coc2ccc(O)cc12	NOMO-1 viab 139
Cc1nc(CSc2nc3[nH]ncc3c(=O)n2-c2ccccc2)cs1	none (no result: Shh pathway inh, PD-1 reversal)
COc1ccc(CCC(=O)O)c(O)c1	none
O=CN/C=C\c1ccc(O)cc1	none
C[C@H](CCC(=O)O)[C@H]1CCC2[C@@H]3CC[C@@H]4C[C@H](O)CC[C@]4(C)C3C=C[C@@]21C (some centres not stated)	none
C[C@@H]1CN([C@H](C)CO)C(=O)c2cccc(NS(=O)(=O)c3ccc(Cl)cc3)c2O[C@H]1CN(C)Cc1ccc(Oc2ccccc2)cc1	none
C[C@H](CO)N1C[C@H](C)[C@H](CN(C)Cc2ccc(Oc3ccccc3)cc2)Oc2ccc(NS(=O)(=O)c3cccs3)cc2CC1=O	none
Nc1ccc(S(=O)(=O)C(F)(F)F)cc1	none
COc1cccc(NC(=O)CSc2nc3ccccc3c(=O)n2-c2cccc(C(F)(F)F)c2)c1	none (no result: Shh pathway inh, PD-1 reversal)
O=C(COC(=O)c1c(C(F)(F)F)cccc1C(F)(F)F)c1ccc(Cl)cc1	NOMO-1 viab 111
COc1ccc(NC(=O)N(C)C[C@@H]2Oc3ccc(NS(=O)(=O)c4cn(C)cn4)cc3CC(=O)N([C@H](C)CO)C[C@H]2C)cc1	Shh pathway inh 72
CN(C)CC(O)Cn1c2ccc(Br)cc2c2cc(Br)ccc21 (configuration not stated)	Shh pathway inh inconclusive, NOMO-1 viab 114 (no result: PD-1 reversal)
C=C1C(=O)O[C@@H]2C3=C(C)CC[C@]34O[C@@H](C[C@@H]4C)[C@H]12	NOMO-1 viab 114
Cn1c(SCC(=O)O)nnc1-c1ccccc1	none (no result: Shh pathway inh)
